In ChEMBL document CHEMBL1961873, “Compounds: GSK PKIS; Assays: Nanosyn kinase panel” (2012) one finds inhibition data, which are given here for eleven compounds.

Assay [1] addresses Mitogen-activated protein kinase kinase kinase kinase 4 (Homo sapiens) (UniProt O95819). The settings on record: at 1 µM.
For assay [2], the target named is Dual specificity mitogen-activated protein kinase kinase 1 (Homo sapiens) (UniProt Q02750). The settings on record: at 0.1 µM.
For assay [3] the target is unchanged. The settings on record: at 1 µM.
Assay [4] has as its target Misshapen-like kinase 1 (Homo sapiens) (UniProt Q8N4C8). The settings on record: at 0.1 µM.
Assay [5] shares this target. The settings on record: at 1 µM.
Assay [6] deals with T1, Serine/threonine-protein kinase 4 (Homo sapiens) (UniProt Q13043).
T1 sequence (whole entry): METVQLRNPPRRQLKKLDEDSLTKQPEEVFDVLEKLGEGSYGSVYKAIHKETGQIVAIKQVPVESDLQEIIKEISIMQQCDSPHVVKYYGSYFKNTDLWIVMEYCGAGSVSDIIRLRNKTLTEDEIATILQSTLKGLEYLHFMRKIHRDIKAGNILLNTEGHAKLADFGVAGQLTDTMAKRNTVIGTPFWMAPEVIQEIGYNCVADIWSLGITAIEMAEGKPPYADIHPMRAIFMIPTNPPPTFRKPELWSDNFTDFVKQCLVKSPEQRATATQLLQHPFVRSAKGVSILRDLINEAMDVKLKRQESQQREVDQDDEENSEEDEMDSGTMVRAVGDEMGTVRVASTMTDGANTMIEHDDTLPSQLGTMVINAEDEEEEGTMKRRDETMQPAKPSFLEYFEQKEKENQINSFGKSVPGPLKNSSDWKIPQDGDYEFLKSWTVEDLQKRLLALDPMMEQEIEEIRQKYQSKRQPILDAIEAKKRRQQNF
The note with it: at 0.1 µM.

In assay [7] the target is T1, Serine/threonine-protein kinase 4 (Homo sapiens). The note with it: at 1 µM.
Assay [8] addresses T2, Serine/threonine-protein kinase 3 (Homo sapiens) (UniProt Q13188).
T2 sequence (whole entry): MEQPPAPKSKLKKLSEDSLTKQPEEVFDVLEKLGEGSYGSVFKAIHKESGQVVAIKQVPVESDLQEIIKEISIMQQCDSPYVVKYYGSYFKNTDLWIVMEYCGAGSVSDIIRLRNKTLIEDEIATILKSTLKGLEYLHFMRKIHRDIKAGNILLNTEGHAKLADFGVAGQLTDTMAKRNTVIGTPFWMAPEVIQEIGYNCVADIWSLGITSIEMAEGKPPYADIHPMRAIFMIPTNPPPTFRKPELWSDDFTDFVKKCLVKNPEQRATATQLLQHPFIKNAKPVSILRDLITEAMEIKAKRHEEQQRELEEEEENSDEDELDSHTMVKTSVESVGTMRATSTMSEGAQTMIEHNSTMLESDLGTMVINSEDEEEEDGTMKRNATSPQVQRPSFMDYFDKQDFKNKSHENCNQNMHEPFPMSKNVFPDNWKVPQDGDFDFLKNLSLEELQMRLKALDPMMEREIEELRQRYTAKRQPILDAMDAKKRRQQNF
The settings on record: at 0.1 µM.

Assay [9] deals with T2, Serine/threonine-protein kinase 3 (Homo sapiens). The settings on record: at 1 µM.
Assay [10] has as its target Serine/threonine-protein kinase 26 (Homo sapiens) (UniProt Q9P289). The note with it: at 0.1 µM.
For assay [11] the target is unchanged. The note with it: at 1 µM.
Assay [12] concerns the target Serine/threonine-protein kinase PAK 1 (Homo sapiens) (UniProt Q13153). The settings on record: at 0.1 µM.
The target is the same in assay [13]. The settings on record: at 1 µM.
In assay [14] the target is Serine/threonine-protein kinase PAK 2 (Homo sapiens) (UniProt Q13177). The note with it: at 0.1 µM.
Chain of Serine/threonine-protein kinase PAK 2 (Homo sapiens) (Q13177 whole entry): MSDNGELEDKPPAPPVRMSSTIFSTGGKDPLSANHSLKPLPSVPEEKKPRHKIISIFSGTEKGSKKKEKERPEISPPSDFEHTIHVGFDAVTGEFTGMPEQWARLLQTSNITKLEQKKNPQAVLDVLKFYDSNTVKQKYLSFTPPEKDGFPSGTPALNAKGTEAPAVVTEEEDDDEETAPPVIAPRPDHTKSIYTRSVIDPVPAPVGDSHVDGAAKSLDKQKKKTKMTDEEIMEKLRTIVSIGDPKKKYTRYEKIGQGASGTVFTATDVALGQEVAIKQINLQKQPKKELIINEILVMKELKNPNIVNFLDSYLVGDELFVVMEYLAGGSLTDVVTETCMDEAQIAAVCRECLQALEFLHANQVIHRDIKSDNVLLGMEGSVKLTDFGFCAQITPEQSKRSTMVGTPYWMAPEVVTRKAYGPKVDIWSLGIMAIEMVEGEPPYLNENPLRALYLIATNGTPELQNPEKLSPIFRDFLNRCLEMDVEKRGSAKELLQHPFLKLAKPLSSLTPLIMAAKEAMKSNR
Assay [15] has the same target. The settings on record: at 1 µM.
Assay [16] concerns the target Serine/threonine-protein kinase PAK 3 (Homo sapiens) (UniProt O75914). The note with it: at 0.1 µM.
The target is the same in assay [17]. The note with it: at 1 µM.
Assay [18] addresses Serine/threonine-protein kinase PAK 5 (Homo sapiens) (UniProt Q9P286). The settings on record: at 0.1 µM.
Assay [19] has the same target. The settings on record: at 1 µM.
In assay [20] the target is Serine/threonine-protein kinase PAK 6 (Homo sapiens) (UniProt Q9NQU5). The note with it: at 0.1 µM.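 Also: mean PAK6 inhibition reported from the GSK PKIS screen.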
Chain of Serine/threonine-protein kinase PAK 6 (Homo sapiens) (Q9NQU5 whole entry, looked up): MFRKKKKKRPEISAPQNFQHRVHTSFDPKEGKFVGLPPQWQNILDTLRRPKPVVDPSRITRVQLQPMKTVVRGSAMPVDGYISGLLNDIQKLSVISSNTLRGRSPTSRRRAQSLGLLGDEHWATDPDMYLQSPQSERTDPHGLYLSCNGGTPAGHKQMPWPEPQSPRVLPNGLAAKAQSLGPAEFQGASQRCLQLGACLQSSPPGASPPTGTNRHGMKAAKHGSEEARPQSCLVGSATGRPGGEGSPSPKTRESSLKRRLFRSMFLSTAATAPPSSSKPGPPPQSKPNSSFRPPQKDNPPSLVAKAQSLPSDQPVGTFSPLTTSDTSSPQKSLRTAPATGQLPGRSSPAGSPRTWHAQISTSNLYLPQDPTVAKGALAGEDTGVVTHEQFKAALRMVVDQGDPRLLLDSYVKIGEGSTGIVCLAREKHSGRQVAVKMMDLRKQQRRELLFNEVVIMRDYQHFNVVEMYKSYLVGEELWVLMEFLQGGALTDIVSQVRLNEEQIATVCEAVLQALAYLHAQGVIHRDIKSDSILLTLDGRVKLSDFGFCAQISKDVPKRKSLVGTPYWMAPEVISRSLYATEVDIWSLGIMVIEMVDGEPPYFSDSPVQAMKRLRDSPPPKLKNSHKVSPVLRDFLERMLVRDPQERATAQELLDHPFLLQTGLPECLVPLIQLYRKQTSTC

Chain of Mitogen-activated protein kinase kinase kinase kinase 4 (Homo sapiens) (O95819 2-1239 limits assumed): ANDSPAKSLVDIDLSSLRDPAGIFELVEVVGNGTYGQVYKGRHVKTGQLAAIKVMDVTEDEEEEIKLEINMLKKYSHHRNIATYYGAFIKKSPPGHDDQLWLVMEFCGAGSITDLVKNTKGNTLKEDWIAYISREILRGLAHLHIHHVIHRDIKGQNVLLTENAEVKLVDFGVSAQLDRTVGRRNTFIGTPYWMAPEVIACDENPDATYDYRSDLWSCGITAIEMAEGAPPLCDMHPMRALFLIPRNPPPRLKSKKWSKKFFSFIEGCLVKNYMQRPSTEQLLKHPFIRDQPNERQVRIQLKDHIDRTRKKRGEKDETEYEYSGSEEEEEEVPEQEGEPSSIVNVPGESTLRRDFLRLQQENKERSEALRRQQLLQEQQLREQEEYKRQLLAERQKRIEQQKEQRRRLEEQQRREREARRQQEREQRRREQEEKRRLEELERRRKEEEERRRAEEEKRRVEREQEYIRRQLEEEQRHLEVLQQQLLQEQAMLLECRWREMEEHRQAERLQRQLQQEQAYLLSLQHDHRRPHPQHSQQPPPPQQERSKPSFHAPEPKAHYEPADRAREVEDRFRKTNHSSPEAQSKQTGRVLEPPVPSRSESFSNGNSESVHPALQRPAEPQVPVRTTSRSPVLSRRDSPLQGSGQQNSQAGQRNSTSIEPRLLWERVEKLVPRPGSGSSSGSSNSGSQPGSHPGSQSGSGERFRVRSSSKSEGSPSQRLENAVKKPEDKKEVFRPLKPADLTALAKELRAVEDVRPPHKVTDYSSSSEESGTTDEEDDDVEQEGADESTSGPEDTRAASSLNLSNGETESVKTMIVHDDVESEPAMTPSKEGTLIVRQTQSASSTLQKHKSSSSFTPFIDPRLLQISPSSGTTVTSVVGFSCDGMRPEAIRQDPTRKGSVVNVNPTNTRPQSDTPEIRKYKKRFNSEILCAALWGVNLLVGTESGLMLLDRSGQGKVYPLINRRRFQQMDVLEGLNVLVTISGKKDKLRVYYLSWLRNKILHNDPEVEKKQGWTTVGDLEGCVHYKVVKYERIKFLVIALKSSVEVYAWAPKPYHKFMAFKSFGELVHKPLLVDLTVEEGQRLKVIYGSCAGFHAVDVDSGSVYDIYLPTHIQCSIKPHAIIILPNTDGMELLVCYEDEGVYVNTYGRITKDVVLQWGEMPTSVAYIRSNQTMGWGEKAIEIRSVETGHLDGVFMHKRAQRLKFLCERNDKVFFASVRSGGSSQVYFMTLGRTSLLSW
Chain of Misshapen-like kinase 1 (Homo sapiens) (Q8N4C8 whole entry, looked up): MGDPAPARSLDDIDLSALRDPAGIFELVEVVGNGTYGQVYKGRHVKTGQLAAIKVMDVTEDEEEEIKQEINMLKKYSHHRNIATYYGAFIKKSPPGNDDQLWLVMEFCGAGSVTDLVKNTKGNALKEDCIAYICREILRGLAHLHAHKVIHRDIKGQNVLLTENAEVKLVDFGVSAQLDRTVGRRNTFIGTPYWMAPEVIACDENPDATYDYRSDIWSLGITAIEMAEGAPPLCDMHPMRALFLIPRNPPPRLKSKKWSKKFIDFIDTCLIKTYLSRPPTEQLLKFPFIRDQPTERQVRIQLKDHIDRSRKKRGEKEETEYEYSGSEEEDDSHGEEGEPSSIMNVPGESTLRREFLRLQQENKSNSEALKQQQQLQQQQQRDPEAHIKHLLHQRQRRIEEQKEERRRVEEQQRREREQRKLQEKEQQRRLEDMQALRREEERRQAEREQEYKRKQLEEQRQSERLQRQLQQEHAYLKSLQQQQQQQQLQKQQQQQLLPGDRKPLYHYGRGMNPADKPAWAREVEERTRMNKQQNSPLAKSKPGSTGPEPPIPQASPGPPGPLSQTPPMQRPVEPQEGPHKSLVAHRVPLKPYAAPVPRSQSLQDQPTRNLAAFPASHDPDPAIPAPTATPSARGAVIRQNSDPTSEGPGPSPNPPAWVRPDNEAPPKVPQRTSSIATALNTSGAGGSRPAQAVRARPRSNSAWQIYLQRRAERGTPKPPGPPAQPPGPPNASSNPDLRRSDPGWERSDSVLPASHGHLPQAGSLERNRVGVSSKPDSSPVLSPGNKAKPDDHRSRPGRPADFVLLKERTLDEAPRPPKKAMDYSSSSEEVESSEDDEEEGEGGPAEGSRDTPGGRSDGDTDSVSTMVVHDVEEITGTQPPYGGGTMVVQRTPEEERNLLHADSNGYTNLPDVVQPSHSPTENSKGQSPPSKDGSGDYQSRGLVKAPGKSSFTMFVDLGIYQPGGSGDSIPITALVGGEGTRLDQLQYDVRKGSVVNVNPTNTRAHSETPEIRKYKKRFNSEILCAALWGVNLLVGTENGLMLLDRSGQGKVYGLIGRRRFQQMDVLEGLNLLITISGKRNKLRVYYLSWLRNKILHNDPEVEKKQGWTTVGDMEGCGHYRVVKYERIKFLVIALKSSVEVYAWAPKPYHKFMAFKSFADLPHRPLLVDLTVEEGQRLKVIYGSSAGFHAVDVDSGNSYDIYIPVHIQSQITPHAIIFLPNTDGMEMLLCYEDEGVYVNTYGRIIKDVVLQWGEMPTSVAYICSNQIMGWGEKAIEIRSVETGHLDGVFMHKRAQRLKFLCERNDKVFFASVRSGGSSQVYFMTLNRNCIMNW
Chain of Dual specificity mitogen-activated protein kinase kinase 1 (Homo sapiens) (Q02750 whole entry): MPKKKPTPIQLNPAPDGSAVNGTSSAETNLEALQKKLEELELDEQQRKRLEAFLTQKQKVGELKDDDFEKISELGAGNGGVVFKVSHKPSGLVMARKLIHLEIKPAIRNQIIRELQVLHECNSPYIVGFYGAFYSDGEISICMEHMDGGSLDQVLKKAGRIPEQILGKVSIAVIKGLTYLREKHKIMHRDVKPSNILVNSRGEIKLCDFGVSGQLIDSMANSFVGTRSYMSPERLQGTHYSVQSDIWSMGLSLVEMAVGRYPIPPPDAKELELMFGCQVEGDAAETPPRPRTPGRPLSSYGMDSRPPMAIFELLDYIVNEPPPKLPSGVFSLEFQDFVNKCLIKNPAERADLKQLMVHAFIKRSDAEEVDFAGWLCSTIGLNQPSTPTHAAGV
Chain of Serine/threonine-protein kinase 26 (Homo sapiens) (Q9P289 2-416 limits assumed): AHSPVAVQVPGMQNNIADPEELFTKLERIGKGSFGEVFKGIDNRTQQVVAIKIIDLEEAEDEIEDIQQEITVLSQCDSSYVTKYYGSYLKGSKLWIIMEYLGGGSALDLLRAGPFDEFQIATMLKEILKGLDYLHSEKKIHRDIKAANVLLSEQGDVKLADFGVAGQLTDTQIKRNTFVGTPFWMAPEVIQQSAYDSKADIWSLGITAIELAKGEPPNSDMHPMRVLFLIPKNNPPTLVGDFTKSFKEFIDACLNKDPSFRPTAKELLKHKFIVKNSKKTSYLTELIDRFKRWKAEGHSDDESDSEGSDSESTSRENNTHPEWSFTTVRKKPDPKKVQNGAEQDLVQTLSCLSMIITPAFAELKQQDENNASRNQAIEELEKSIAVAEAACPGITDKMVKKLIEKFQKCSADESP

With `CCn1c(-c2nonc2N)nc2c(C#CC(C)(C)O)ncc(OC3CCNCC3)c21`, the inhibition is 6.21% in [1]; 1.98% in [2]; 3.44% in [3]; 4.48% in assay [4]; 5.83% in assay [5]; 1.6% in assay [6]. Also, the inhibition in [7] turned out to be 4.54%; in assay [8], 3.55%; in [9], 6.04%; in assay [10] it was 0.64%; in assay [11] it was 4.19%; in [12], 2.8%. Moreover, the inhibition amounted to 8.91% in assay [13]; 1.98% in [14]; 13.5% in assay [15]; 2.99% in [16]; 8.39% in assay [17]; 34.6% in assay [18]. The figures for the inhibition in assay [19] and in [20] were 80.1% and 14.6%, respectively.
For `CCn1c(-c2nonc2N)nc2ccccc21`, the inhibition in assay [1] was 22.5%; in [2], 4.06%; in assay [3], 4.74%; in assay [4] it was 5.52%; in assay [5] it was 13.2%; in assay [6], 5.56%. The inhibition in assay [7] was 7.11%; in assay [8] it was 6.31%; in assay [9] it was 5.79%; in assay [10], -1.3%; in [11] it was -1.31%; in assay [12], 5%. Also, the inhibition in assay [13] came out at 6.81%; in [14], 3.34%; in [15], 2.08%; in [16], 1.86%; in assay [17] it was 4.13%; in assay [18] it was 5.02%. Also, the inhibition in assay [19] was determined as 8.78%; in [20] it was 0.13%.
`CNC(=O)c1cc(-c2ccc(F)cc2)cc(-c2ccc(S(=O)(=O)N3CCCC3)cc2)c1N`: the inhibition in [1] is 7.55%; in assay [2], 2.79%; in assay [3] it was 4.52%; in [4], 4.69%; in assay [5] it was 5.6%; in [6], 0.78%. Also, the inhibition is 1.31% in assay [7]; 0.82% in assay [8]; 1.3% in [9]; -0.65% in [10]; -1.61% in [11]; 3.68% in [12]. In addition, the inhibition in assay [13] amounted to 9.51%; in assay [14] it was 1.46%; in assay [15], 0.63%; in [16], 3.43%; in [17] it was 5.29%; in assay [18] it was 2.26%. For the same compound, the inhibition in assay [19] was 3.67%; in assay [20], -9.04%.
As for `CCc1nn2ncccc2c1-c1ccnc(NC2CC2)n1`, the inhibition amounted to 5.59% in assay [1]; 2.65% in [2]; 2.39% in assay [3]; 3.11% in assay [4]; 3.73% in assay [5]; 1.74% in assay [6]. For the same compound, the inhibition is 3.6% in [7]; 1.75% in assay [8]; 5.22% in [9]; -1.35% in [10]; 1.56% in assay [11]; 3.36% in assay [12]. In addition, the inhibition in assay [13] is 4.68%; in [14], 1.85%; in assay [15], 1.62%; in assay [16], 3.09%; in assay [17] it was 3.37%; in assay [18], -2.62%. Further, the inhibition is 0.37% in assay [19] and -9.47% in assay [20].
As for `CC(C)COC(=O)c1ccc2c(c1)/C(=C/Nc1ccc(S(N)(=O)=O)cc1)C(=O)N2`, the inhibition in assay [1] came out at 65.3%; in [2], 3.79%; in [3], 33.7%; in [4], 10.3%; in assay [5], 53.8%; in assay [6] it was 46.2%. The inhibition in assay [7] was 81.5%; in [8], 34%; in assay [9], 77.9%; in [10], -0.24%; in assay [11], 10.7%; in assay [12], -0.34%. For the same compound, the inhibition in [13] is 1.52%; in [14], -2.84%; in [15], 0.1%; in assay [16], -2.65%; in assay [17], -0.22%; in assay [18], -0.7%. Moreover, the results for the inhibition in assay [19] and in [20] were 5.79% and 11.9%, respectively.
`FC(F)(F)c1cccc(-c2nn3ncccc3c2-c2ccnc(Nc3ccc4c(c3)OCCO4)n2)c1`: the inhibition in [1] amounted to 58.1%; in assay [2], 2.31%; in assay [3], 4.08%; in [4] it was 9.69%; in [5], 55.8%; in [6] it was 4.33%. Moreover, the inhibition in assay [7] is 6.24%; in assay [8], 5.41%; in assay [9], 4.99%; in assay [10], -0.12%; in [11], 0.56%; in assay [12] it was 3.7%. Besides, the inhibition in assay [13] was 3.72%; in assay [14] it was 1.01%; in assay [15], 1.43%; in assay [16] it was 1.69%; in assay [17] it was 2.03%; in assay [18], -5.89%. The values for the inhibition in assay [19] and in assay [20] were -2.25% and -3.42%, respectively.
For the compound `CCn1c(-c2nonc2N)nc2c(C#CC(C)(C)O)nc(OC[C@H](N)c3ccccc3)cc21`, the inhibition in [1] was 35.1%; in [2], 2.26%; in [3], 4.39%; in [4] it was 6.18%; in assay [5] it was 21.1%; in assay [6], 7.92%. The inhibition in [7] was 42.7%; in assay [8], 9.64%; in assay [9] it was 42.4%; in assay [10], -0.06%; in assay [11] it was 28.1%; in [12], 1.29%. Further, the inhibition in [13] is 3.91%; in assay [14] it was 1.1%; in assay [15] it was 10.9%; in assay [16], 2.18%; in assay [17], 4.83%; in assay [18], 37.3%. For the same compound, the inhibition was determined as 70.9% in assay [19] and 49.4% in [20].
For the compound `N#Cc1c(NC(=O)CN2CCOCC2)sc2c1CCCC2`, the inhibition in assay [1] is 8.62%; in assay [2], 6.12%; in assay [3], 5.95%; in [4] it was 6.83%; in assay [5] it was 6.87%; in [6], 5.59%. Further, the inhibition in [7] is 8.28%; in assay [8], 4.7%; in assay [9] it was 8.26%; in [10], -1.62%; in assay [11], -0.59%; in [12], 8.81%. Also, the inhibition in assay [13] was found to be 4.43%; in assay [14], 1.25%; in assay [15], 0.76%; in assay [16], 3.48%; in assay [17], 4.91%; in assay [18], 2.38%. Moreover, the inhibition in assay [19] came out at 3.24%; in [20] it was 0.72%.
For `CCOc1ccc2c(-c3ccnc(Nc4cccc(C(F)(F)F)c4)n3)cnn2n1`, the inhibition was determined as 4.83% in [1]; 2.29% in assay [2]; 0.44% in [3]; 3.9% in assay [4]; 7.19% in assay [5]; 3.72% in assay [6]. Further, the inhibition was 3.98% in assay [7]; 5.61% in assay [8]; 6.48% in [9]; 0.02% in assay [10]; 0.13% in assay [11]; 4.57% in assay [12]. In addition, the inhibition in assay [13] was 3.75%; in [14] it was -0.07%; in assay [15], -0.6%; in assay [16], 3.17%; in assay [17], 2.39%; in assay [18] it was 0.65%. Besides, the inhibition in assay [19] is -0.74%; in [20], -3.86%.
`COc1ccc(-c2nn3ncccc3c2-c2ccnc(Nc3ccc4c(c3)OCCO4)n2)cc1`: the inhibition is 9.82% in assay [1]; 0.5% in assay [2]; 1.59% in assay [3]; 3.01% in assay [4]; 7.26% in assay [5]; -0.55% in assay [6]. The inhibition was 1.99% in assay [7]; -0.94% in assay [8]; -0.28% in assay [9]; 0.86% in assay [10]; 0.26% in assay [11]; 3.86% in assay [12]. Also, the inhibition in assay [13] was -2.26%; in assay [14] it was -0.29%; in [15], 0.11%; in assay [16], 1.09%; in assay [17], 1.51%; in [18] it was -2.13%. The values for the inhibition in assay [19] and in assay [20] were -5% and 1.12%, respectively.
As to `CN1CCC(n2cnc(-c3ccc(F)cc3)c2-c2ccnc(N)n2)CC1`, the inhibition worked out at 12% in assay [1]; 3.26% in [2]; 3.41% in assay [3]; 4.61% in [4]; 11% in [5]; 2.73% in assay [6]. Also, the inhibition was 7.85% in assay [7]; 3.58% in assay [8]; 6.77% in assay [9]; -1.05% in assay [10]; 1.62% in assay [11]; -0.17% in [12]. For the same compound, the inhibition is 3.27% in assay [13]; 0.07% in assay [14]; -0.19% in [15]; 0.98% in assay [16]; 1.43% in assay [17]; -5.17% in assay [18]. The figures for the inhibition in [19] and in assay [20] were 3.69% and -8.92%, respectively.
